# This is one part of the list. Entries that show only a call come without a potency. Records with an inconclusive call do not appear. Activity calls are given as the source filed them. Calls come from the whole dose curve; as a rule, active = well fitted inhibition curve with a large enough effect; inconclusive = small, poorly fitted or top-dose-only effect; inactive = no such curve, though single readings can be large or run the other way. Peptide text beside a SMILES is read from it. * marks the point of attachment. Bz = O=C(c1ccccc1)*
# Biological target: ATP-dependent DNA helicase Q1 (Homo sapiens) (UniProt P46063)
# Experiment: Confirmation qHTS Assay for Inhibitors of RecQ-Like Dna Helicase 1 (RECQ1); note: nearly all actives have a fitted effect of over 45% in size
# Details: RECQ1 helicase DNA unwinding, fluorescence; series mostly up to 229 µM
# Text: Survival of cells and the faithful propagation of the genome depend on elaborate mechanisms of detecting and repairing DNA damage. Treatment of advanced cancer relies on radiation therapy or chemotherapy, which kill cancer cells by causing extensive DNA damage. It is often found, that cancer cells develop resistance to therapy through enhanced activity of DNA repair functions; this has led to an increased interest in developing drugs that interfere with DNA repair, which could sensitize cancer cells to conventional therapy.
# This validation qHTS assay pertains to human RECQ1, which is important in resolving abnormal DNA structures formed during replication or homologous recombination. Shutting down the expression of RECQ1 leads to chromosomal instability and higher radiation sensitivity in cultured cells.
# The validation assay was a fluorescence quenching based kinetic qHTS for RECQ1 Helicase DNA unwinding. The activity was measured as ATP-dependent separation of a 20-bp DNA duplex extended by 30-nt single-stranded tails (forked duplex). The forked DNA substrate was tagged with rhodamine fluorophore (carboxytetramethyl rhodamine, TAMRA) and BHQ-2 (Black Hole Quencher 2) dark quencher. Strand separation results in an increase in the fluorescence of TAMRA (excitation 525 nm, emission 598 nm). This substrate construct operates in a red-shifted region where very few compound library members have been noted to fluoresce (PubChem AIDs 593 and 594). An additional feature of the assay is the inclusion of 2.5 ug/ml poly (dIdC), to reduce interference by compounds such as DNA intercalators, a major source of false inhibitors.
# Opher Gileadi, Structural Genomics Consortium, University of Oxford
# Screening Center PI: Austin, C.P.
# Screening Center: NIH Chemical Genomics Center [NCGC]
# Three uL of reaction buffer (25 mM Tris-HCl (pH 8.0), 5 mM NaCl, 2 mM MgCl2, 1mM DTT, 0.01% Tween- 20, and 2.5 ug/ml poly(dI-dC), including enzyme (50 nM RECQ1T1), were dispensed into a 1536-well Greiner black assay plate via solenoid-valve based nanoliter dispensers. Compounds (23 nl each in columns 5-48) and control (23 nl each in column 2 as dose-response) were transferred via a Kalypsys pintool equipped with a 1536-pin array. The plates were incubated for 15 min at room temperature, and then 1 ul of substrates (200 nM DNA and 2 mM ATP, final concentrations) was added to start the reaction. The plate was transferred into a ViewLux high-throughput CCD imager where the reaction progress was measured in a discontinuous kinetic mode (two reads spaced 2 hours apart, with intermediate room temperature incubation of the covered assay plate) by using standard red-fluorescence optics (excitation filter 525 nm, emission filter 598 nm). Enzyme-free and vehicle (DMSO) controls were included for signal normalization.
# Potency is the fitted concentration of half-maximal effect.
# ATP-dependent DNA helicase Q1 (Homo sapiens), sequence (P46063 whole entry, looked up): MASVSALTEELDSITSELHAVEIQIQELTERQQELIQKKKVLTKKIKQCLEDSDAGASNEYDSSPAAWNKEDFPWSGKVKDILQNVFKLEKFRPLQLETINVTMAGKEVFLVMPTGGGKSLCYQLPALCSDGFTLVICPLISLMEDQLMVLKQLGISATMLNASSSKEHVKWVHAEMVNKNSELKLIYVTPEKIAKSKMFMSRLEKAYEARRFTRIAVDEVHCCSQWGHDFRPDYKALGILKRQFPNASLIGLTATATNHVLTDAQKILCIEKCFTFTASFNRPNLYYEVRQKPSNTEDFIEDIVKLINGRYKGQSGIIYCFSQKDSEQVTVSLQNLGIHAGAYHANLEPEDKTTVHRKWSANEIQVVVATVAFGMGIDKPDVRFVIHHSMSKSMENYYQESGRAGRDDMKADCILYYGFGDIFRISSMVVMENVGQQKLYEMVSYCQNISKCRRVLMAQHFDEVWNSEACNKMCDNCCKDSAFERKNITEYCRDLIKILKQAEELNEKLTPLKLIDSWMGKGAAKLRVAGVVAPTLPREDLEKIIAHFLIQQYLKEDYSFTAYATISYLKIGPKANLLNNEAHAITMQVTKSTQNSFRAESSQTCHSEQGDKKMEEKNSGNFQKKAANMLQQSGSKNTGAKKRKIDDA
row,SMILES,Potency
1,O=C(O)CCn1c(SCc2cc(=O)n3ccccc3n2)nc2ccsc2c1=O,inactive
2,CC(C)(O)c1ccccc1CC[C@H](SCC1(CC(=O)O)CC1)c1cccc(/C=C/c2ccc3ccc(Cl)cc3n2)c1,40.8 µM (active)
3,CC(=O)Nc1ccc(Nc2c3ccccc3nc3ccccc23)cc1,22.4 µM (active)
4,O=C(N/N=C/c1sc(N2CCCCC2)nc1-c1cccs1)c1cccnc1,inactive
5,O=C(NC(Cc1ccccc1)C(=O)N1CCCC1C(=O)O)c1ccccc1 (stereo not drawn) (Bz-Phe-Pro-OH; configuration not given here),inactive
6,CC1(C)OC2CC(=O)OC[C@@]23C1CC(=O)[C@]1(C)C3CC[C@@]2(C)C(c3ccoc3)OC(=O)C3O[C@@]321 (some centres not stated),inactive
7,Cc1ccc(C)n1C(Cc1ccccc1)C(=O)O (configuration not stated),22.4 µM (active)
8,c1ccc(CSc2nnc(-c3ccco3)c(-c3ccco3)n2)cc1,39.8 µM (active)
9,CC1Cc2ccccc2N1C(=O)CSc1nnc(-c2ccc(S(=O)(=O)N3CCCC3)cc2)n1C (configuration not stated),inactive
10,Oc1ccc(N=Cc2sc3ccccc3c2Cl)cc1,inactive
11,O=C(NCc1ccccc1)C1=C[C@@H](C2CCCCC2)C[C@@H](OCc2ccc(CO)cc2)O1,inactive
12,COc1cc(C2C(C(=O)c3ccc(C)o3)=C(O)C(=O)N2CCc2ccccc2)ccc1O (configuration not stated),inactive
13,COc1ccc(-c2nc3c(c(SCC(=O)Nc4ccc(C(=O)O)cc4)n2)Cc2ccccc2O3)cc1,2.89 µM (active)
14,Cc1ccccc1NC(=O)CN1C(=O)N/C(=C\c2cccn2-c2cccc(C(=O)O)c2)C1=O,31.6 µM (active)
15,O=C(NC(Cc1c[nH]c2ccccc12)C(=O)O)/C(=C/c1ccco1)NC(=O)c1ccccc1 (configuration not stated),inactive
16,O=C(CCn1nnc2ccccc2c1=O)N[C@@H](Cc1c[nH]c2ccccc12)C(=O)O,inactive
17,O=C(c1cc2c(s1)CCC2)N1CCN(c2ccccc2)CC1,39.8 µM (active)
